Screening data from PubChem.
Hits are enriched below; roughly 2.2% of the tested compounds scored in any of these assays.
ANO1 activ = activators or potentiators of mouse TMEM16A chloride channel; Q8BHY3; HEK293 TMEM16A/YFP-H148Q/I152L, iodide quench fluorescence; hits give low values; B-score at 10 µM; 340,000 compounds, 0.3% hits; AID 623877;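 active = fluorescence-ratio B-score plate-corrected deviation score at least 3 library SD below zero, with starting fluorescence score within 5 deviations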;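 also: channel opened by trigger with iodide after compound preincubation; score built on the fluorescence ratio of max minus min over baseline; more negative score means more quench and so TMEM16A activation or potentiation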
NOD2 RIPK2 PPI = NOD2-RIPK2 protein interaction inhibition; O43353; 360,000 compounds, 0.38% hits; CHO BLA complementation NOD2-RIPK2, CCF4 ratio; inhibition, % at 4.98 µM; in the data active = inhibition above about 21%
GRK2 inh = human GRK2 inhibition via aptamer displacement | P25098 | bead flow cytometry, FAM-aptamer displacement from GRK2 | inhibition of aptamer binding, % at 10 µM | 330,000 compounds, 0.59% hits | AID 488847;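 active = inhibition of aptamer binding above 40%, roughly 3 SD of noise, on plates passing a quality check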;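 also: median bead fluorescence of bound FAM aptamer so fluorescent compounds give negative values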
TMEM16A inh = inhibitors of mouse TMEM16A calcium-activated chloride channel; normalized B-score (activity score, 25-100; higher = stronger inhibition) at 10 µM; HEK293 TMEM16A/YFP iodide influx fluorescence, ionomycin; AID 588511; 310,000 compounds, 1.2% hits;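 active = ratio plate-corrected score three or more library SD toward inhibition, starting fluorescence score within five deviations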;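 also: score derived from kinetic fluorescence span divided by baseline fluorescence per well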
TLR9-MyD88 inh = TLR9-MyD88 interaction inhibition; CHO BLA complementation TLR9-MyD88, CCF4 FRET ratio; 340,000 compounds, 0.21% hits; Q9NR96+Q99836; inhibition, % at 4.98 µM; AID 504734;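 active = inhibition above the mean over all tested compounds plus 3 SD, cut at about 21% in these data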
TLR4-MyD88 BLA = blocks binding of human TLR4 to MyD88; O00206+Q99836; HeLa CL3-4 TLR4/MyD88 BLA complementation, FRET ratio; inhibition, % at 8.4 µM; 200,000 compounds, 0.18% hits; AID 861; in the data active = inhibition above about 25%
TLR9-MyD88 cf = TLR9-MyD88 interaction inhibition, confirmation; shares compounds with TLR9-MyD88 inh; CHO TLR9/MyD88 BLA complementation, CCF4 FRET ratio; inhibition, % at 4.98 µM; 680 compounds, 51% hits; AID 540250;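 active = mean inhibition across three repeats above about 21% taken from the earlier screen, limit read from the data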;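 also: blue over green emission ratio reports constitutive TLR9 MyD88 association via BLA complementation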
Target sequence (Q9NR96 whole entry, looked up): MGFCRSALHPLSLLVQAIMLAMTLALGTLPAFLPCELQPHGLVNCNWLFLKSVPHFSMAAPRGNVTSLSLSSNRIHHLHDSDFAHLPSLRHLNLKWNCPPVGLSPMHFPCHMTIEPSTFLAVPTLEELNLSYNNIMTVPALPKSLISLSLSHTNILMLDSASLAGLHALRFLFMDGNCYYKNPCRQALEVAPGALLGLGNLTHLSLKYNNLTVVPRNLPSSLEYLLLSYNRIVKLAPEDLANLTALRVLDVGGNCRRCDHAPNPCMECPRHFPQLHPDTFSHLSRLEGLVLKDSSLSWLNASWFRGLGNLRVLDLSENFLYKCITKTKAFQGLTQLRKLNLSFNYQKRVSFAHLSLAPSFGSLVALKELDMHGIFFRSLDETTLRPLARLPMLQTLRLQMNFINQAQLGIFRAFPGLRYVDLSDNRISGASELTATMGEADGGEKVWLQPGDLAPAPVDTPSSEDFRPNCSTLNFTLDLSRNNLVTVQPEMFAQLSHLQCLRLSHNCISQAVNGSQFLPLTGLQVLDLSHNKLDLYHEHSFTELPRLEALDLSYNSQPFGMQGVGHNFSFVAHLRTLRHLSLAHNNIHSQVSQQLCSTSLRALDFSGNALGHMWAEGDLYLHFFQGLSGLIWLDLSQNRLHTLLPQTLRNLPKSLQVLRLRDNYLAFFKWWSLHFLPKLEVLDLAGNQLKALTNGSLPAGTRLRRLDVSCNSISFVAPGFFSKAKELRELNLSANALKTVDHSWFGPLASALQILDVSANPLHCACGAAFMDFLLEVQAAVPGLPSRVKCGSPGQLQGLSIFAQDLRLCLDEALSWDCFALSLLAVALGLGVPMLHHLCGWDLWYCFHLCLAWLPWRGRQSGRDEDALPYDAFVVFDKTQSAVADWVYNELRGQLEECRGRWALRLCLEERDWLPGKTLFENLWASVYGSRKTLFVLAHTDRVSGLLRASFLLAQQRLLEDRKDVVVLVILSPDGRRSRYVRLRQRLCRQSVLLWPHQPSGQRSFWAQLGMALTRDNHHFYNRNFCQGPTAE
BLA nonselective = counter-screen for TLR9-MyD88 inhibitors: non-selective beta-lactamase inhibitors. inhibition, % at 4.98 µM. shares compounds with TLR9-MyD88 inh. CHO-BLA cells, CCF4 FRET ratio, BLA reporter. 680 compounds, 7% hits;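 active = mean inhibition above a 50% cutoff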;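 also: counterscreen of TLR9-MyD88 hits on CMV-driven BLA in CHO-K1 cells; higher means less blue over green ratio so more BLA blockade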
TLR9 CHO tox = CHO cell toxicity counter-screen for TLR9-MyD88 inhibitors | 680 compounds, 39% hits | TLR9-MyD88 CHO cells cytotoxicity, luminescence | shares compounds with TLR9-MyD88 inh | inhibition, % at 4.98 µM | AID 588336; in the data active = inhibition above about 11%
Each line names hits and unclear results; the compound was inactive in the other large screens (follow-up assays come after a bar, where shown).

CCOC(=O)CNC(=O)CSc1nc(-c2ccc(OC)cc2)ns1	TLR9-MyD88 inh 22 | TLR9-MyD88 cf inactive | BLA nonselective inactive | TLR9 CHO tox inactive
CCOC(=O)N1CCC(NC(=O)c2ccc3c(c2)N=C(CC)c2cc(C)ccc2S3)CC1	none (no result: TLR4-MyD88 BLA)
COc1cccc(NC(=O)COc2ccc(C(=O)N3CCN(C)CC3)cc2)c1	none (no result: TLR4-MyD88 BLA)
O=S(=O)(Nc1cccc2ncccc12)c1cccs1	NOD2 RIPK2 PPI 52, TLR9-MyD88 inh 29 | TLR9-MyD88 cf 26 | BLA nonselective inactive | TLR9 CHO tox 103
O=C(Nc1cccc(Cl)c1)c1cc(S(=O)(=O)N2CCOCC2)cs1	none (no result: TLR4-MyD88 BLA)
COc1ccc(S(=O)(=O)N2CCC(NC(=O)C3CCCCC3)CC2)cc1	TLR9-MyD88 inh 21 (no result: TLR4-MyD88 BLA) | TLR9-MyD88 cf inactive | BLA nonselective inactive | TLR9 CHO tox inactive
Nc1nnnn1/N=C/c1cc(Cl)ccc1O	TLR9-MyD88 inh 28 (no result: TLR4-MyD88 BLA) | TLR9-MyD88 cf inactive | BLA nonselective inactive | TLR9 CHO tox inactive
CCOC(=O)COc1ccc(/C=C/[N+](=O)[O-])c(OCC(=O)OCC)c1	TLR9-MyD88 inh 22 | TLR9-MyD88 cf inactive | BLA nonselective inactive | TLR9 CHO tox 28
CCN(C(=O)COC(=O)c1cccc(S(=O)(=O)NCc2ccccc2)c1)c1ccccc1	TLR9-MyD88 inh 22 (no result: GRK2 inh, TMEM16A inh, TLR4-MyD88 BLA) | TLR9-MyD88 cf inactive | BLA nonselective inactive | TLR9 CHO tox inactive
Cc1cc(C(=O)OCC(=O)c2ccc3c(c2)OCCO3)c(C)o1	none
CCN(c1ccccc1)S(=O)(=O)c1ccc(Cl)c(NC(=O)Nc2ccc(Cl)cc2C#N)c1	none
CC(C)(C)C(=O)NC(=S)NNC(=O)c1sc2ccccc2c1Cl	ANO1 activ -12, GRK2 inh 49, TMEM16A inh 100, TLR9-MyD88 inh 30 | TLR9-MyD88 cf inactive | BLA nonselective inactive | TLR9 CHO tox 47
Cn1c(CNC(=O)CCNC(=O)c2ccccc2)cc(=O)n(C)c1=O	TLR9-MyD88 inh 26 (no result: TLR4-MyD88 BLA) | TLR9-MyD88 cf inactive | BLA nonselective inactive | TLR9 CHO tox inactive
CCCn1c(/C=C/c2cc[n+](C)cc2)nc2ccccc21	TLR9-MyD88 inh 30 (no result: TLR4-MyD88 BLA) | TLR9-MyD88 cf inactive | BLA nonselective inactive | TLR9 CHO tox inactive
N#Cc1ccc(-c2cccnc2)nc1SCC(=O)c1ccccc1	TLR9-MyD88 inh 21 (no result: TLR4-MyD88 BLA) | TLR9-MyD88 cf inactive | BLA nonselective inactive | TLR9 CHO tox inactive
COc1ccc(-c2cccc(NS(=O)(=O)c3cc([N+](=O)[O-])c(C)c([N+](=O)[O-])c3)c2)nn1	none (no result: TLR4-MyD88 BLA)
Cc1ccc(OCCN2CCC2(C)C(=O)Nc2ccc3c(c2)OCCO3)cc1 (centres undefined)	none (no result: ANO1 activ, GRK2 inh, TMEM16A inh, TLR9-MyD88 inh, TLR4-MyD88 BLA)
CCOC(=O)COc1ccc2ccccc2c1/C=C/[N+](=O)[O-]	TLR9-MyD88 inh 24 | TLR9-MyD88 cf 34 | BLA nonselective inactive | TLR9 CHO tox 90
O=C1C2C3C=CC(CC3)C2C(=O)N1c1ccccc1 (centres undefined)	none (no result: TLR4-MyD88 BLA)
COc1ccccc1NC(=O)CCCCC(=O)Nc1ccccc1OC	none (no result: TLR4-MyD88 BLA)
Cc1ccc(NC(=O)/C(CN(C)C)=N\O)cc1	TLR9-MyD88 inh 24 | TLR9-MyD88 cf inactive | BLA nonselective inactive | TLR9 CHO tox inactive
CCc1nc2ccc(C(=O)N3CCN(S(=O)(=O)CC)CC3)cn2c1N(CC)C(=O)NCCc1ccccc1	none (no result: ANO1 activ, GRK2 inh, TMEM16A inh, TLR9-MyD88 inh, TLR4-MyD88 BLA)
COCCCNC(=O)c1ccc(N2CCCC2)c(NS(=O)(=O)c2ccc(C)cc2)c1	none
CSc1nsc(SCC(=O)NCc2ccc(C)cc2)n1	none (no result: TLR4-MyD88 BLA)
CC(=O)C1=NOC2C(=O)N(c3ccccc3)C(=O)C12 (centres undefined)	none (no result: TLR4-MyD88 BLA)
CSCCC(C(=O)OCC(=O)c1ccc(C)c(C)c1)N1C(=O)c2cc(Cl)c(Cl)cc2C1=O (centres undefined)	TLR9-MyD88 inh 22 | TLR9-MyD88 cf inactive | BLA nonselective inactive | TLR9 CHO tox inactive
CN(C)c1ccc(/C=C(\Cl)c2nc3ccccc3s2)cc1	TLR9-MyD88 inh 25 | TLR9-MyD88 cf inactive | BLA nonselective inactive | TLR9 CHO tox inactive
O=S1(=O)Nc2c(ccc3cccnc23)-c2ccccc21	NOD2 RIPK2 PPI 25, TLR9-MyD88 inh 21 | TLR9-MyD88 cf 33 | BLA nonselective inactive | TLR9 CHO tox 99
COc1cc(F)ccc1CN1CCC(C(=O)Nc2ccc(Oc3ccccc3)nc2)CC1	none (no result: TLR4-MyD88 BLA)
CCOc1ccccc1CN1CCN(C/C=C/c2ccc(OC)cc2)CC1CCO (centres undefined)	none
O=C(COC(=O)c1ccc2c(c1[N+](=O)[O-])C(=O)c1ccccc1C2=O)NC1CC1	TLR9-MyD88 inh 25 | TLR9-MyD88 cf inactive | BLA nonselective inactive | TLR9 CHO tox 19
COc1ccc(CN2CCC(CNC(=O)NC3CCCCC3)CC2)cc1	TLR9-MyD88 inh 22 | TLR9-MyD88 cf inactive | BLA nonselective inactive | TLR9 CHO tox inactive
Cc1nnc(SCc2nnc(-c3cccs3)o2)n1Cc1ccccc1	none
COc1ccccc1NS(=O)(=O)c1cccc(NC(=O)C2CC(=O)N(Cc3ccccc3)C2)c1 (centres undefined)	TLR9-MyD88 inh 24 | TLR9-MyD88 cf inactive | BLA nonselective inactive | TLR9 CHO tox inactive
CC(=O)c1cn(Cc2ccccc2)c(=O)n(Cc2ccc(F)cc2)c1=O	none
CCOC(=O)c1c(NC(=O)COC(=O)c2cc(OC)c(OC)cc2[N+](=O)[O-])sc(C)c1C	none
CS(=O)(=O)N(CC(=O)N1CCN(Cc2ccccc2)CC1)c1cccc([N+](=O)[O-])c1	none (no result: TLR4-MyD88 BLA)
O=S(=O)(Nc1ccccc1)C1CCCCC1	none (no result: GRK2 inh, TMEM16A inh, TLR4-MyD88 BLA)
O=C(c1cc(COc2ccc3ncccc3c2)on1)N1CCCC(O)C1 (centres undefined)	none
Fc1cccc(/C=N/Nc2ccc(Cl)nn2)c1	TLR9-MyD88 inh 23 (no result: TLR4-MyD88 BLA) | TLR9-MyD88 cf inactive | BLA nonselective inactive | TLR9 CHO tox inactive
O=[N+]([O-])c1cccc(NNS(=O)(=O)c2ccccc2F)c1	none (no result: TLR4-MyD88 BLA)
CCOC(=O)COc1ccccc1/C=N/O	none
S=c1[nH]nc(-c2cccnc2)n1Cc1ccccc1	TLR9-MyD88 inh 24 | TLR9-MyD88 cf inactive | BLA nonselective inactive | TLR9 CHO tox inactive
Nc1nnnn1/N=C/c1cc(Cl)cc(Cl)c1O	TLR9-MyD88 inh 23 (no result: TLR4-MyD88 BLA) | TLR9-MyD88 cf 24 | BLA nonselective inactive | TLR9 CHO tox inactive
Cc1ccc(/C=C/c2onc(C)c2S(=O)(=O)N2CCC(C(=O)N3CCCCC3)CC2)cc1	none (no result: TLR4-MyD88 BLA)
COC(=O)C[C@@H]1C=C[C@H](NC(=O)c2ccccc2)[C@@H](CO)O1	none (no result: ANO1 activ, GRK2 inh, TMEM16A inh, TLR9-MyD88 inh, TLR4-MyD88 BLA)
C#CCOCCOCCOCCNc1nc(N2CCN(C(=O)CCCCCCCCCCNC(=O)[C@H](CCCCN)n3cc(C[C@@H](C)CC)nn3)CC2)nc(N2CCN(C(=O)CCCCCCCCCCNC(=O)[C@H](CCCCN)n3cc(C[C@@H](C)CC)nn3)CC2)n1	ANO1 activ -22, NOD2 RIPK2 PPI 35, TMEM16A inh 25, TLR9-MyD88 inh 52 (no result: TLR4-MyD88 BLA) | TLR9-MyD88 cf 29 | BLA nonselective inactive | TLR9 CHO tox 43
